The results in this text go back to PubChem BioAssay AID602440 (Sanford-Burnham Center for Chemical Genomics, 2012).

For orientation: inhibition means the relative decrease from the control value, in per cent.

Screen size: about 360,000 compounds; about 2,300 (0.64%) were called active. The list comes from a sample in which actives are over-represented; it also holds similar structures and randomly drawn compounds. Values without a mark were called inactive. No stated cut-off is given here; in the data, active means inhibition mostly above about 40% (no sharp cut-off); inactive means mostly below about 27%.

The target in this experiment is Sentrin-specific protease 8 (Homo sapiens) (UniProt Q96LD8). Briefly: human SENP8 protease inhibitors, primary screen, biochemical, fluorescence, Nedd8 protein substrate, uHTS (AID 602440). The conditions noted are these: recombinant SENP8, Nedd8 substrate fluorescence; at 20 µM; hits give high values.
Sequence of Sentrin-specific protease 8 (Homo sapiens) (Q96LD8 whole entry, looked up): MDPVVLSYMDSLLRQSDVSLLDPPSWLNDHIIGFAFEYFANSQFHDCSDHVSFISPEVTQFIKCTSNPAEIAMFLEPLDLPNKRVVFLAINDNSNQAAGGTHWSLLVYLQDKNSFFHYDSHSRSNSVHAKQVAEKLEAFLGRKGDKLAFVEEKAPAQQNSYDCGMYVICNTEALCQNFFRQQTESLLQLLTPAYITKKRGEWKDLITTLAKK
Regarding `CCOc1ccc(S(=O)(=O)N2CCN=C2Cc2ccccc2)cc1C`, the inhibition is 23.3%.
For `CC(OC(=O)Cc1ccc(F)cc1)C(=O)N1CCc2ccccc21` (stereo not drawn) the value was -2.8%; for `Cc1ccc(N(Cc2ccccc2O)C(=O)c2ccccc2F)cc1`, 43.7% (active); for `Cc1cccc(C)c1NC(=O)CNC(=O)C1CCCC1`, 11.2%.
Turning to `Cc1cccc(S(=O)(=O)N(C)C[C@H]2OCc3cnnn3CCCC(=O)N([C@@H](C)CO)C[C@H]2C)c1`, the inhibition was 14.1%.
As to `CCOc1ccc(NC(=O)c2cccc3c2C(=O)N(CC2CCCO2)C3)cc1` (stereo not drawn), the inhibition is 5.6%.
The value for `Cc1cc2c(cc1C)N(C(=O)CN1C(=O)c3ccccc3C1=O)C(C)(C)c1ssc(=S)c1-2` was 41.6% (active).
The value for `CC1CCN(c2ccc(C(=O)NCc3ccc4c(c3)OCO4)cc2[N+](=O)[O-])CC1` was 20.8%; that for `CCOC(=O)CNC(=O)/C=C/c1c(Cl)cccc1Cl` was 16.6%.
The value for `O=C1OCCN1C(=O)[C@H]1[C@H](c2ccc(Cl)cc2)C(c2cccc(Cl)c2)=NN1c1ccc(Br)cc1` was -366%; that for `Cc1ccc(S(=O)(=O)/N=C2\C=C(NS(=O)(=O)c3ccc(C)cc3)C(=O)c3ccccc32)cc1` was 89.9% (active).
Turning to `CCOc1ccc(C(C)NC(=O)CN2C(=O)NC3(CCCCC3)C2=O)cc1OCC` (stereo not drawn), the inhibition is 4.1%.
For `CCc1cc2c(SCC(=O)Nc3ncc(Cl)c(C)c3Cl)ncnc2s1` the value was -2.9%; for `N#Cc1c(N)nc2c3c(sc(=N)c2c1N)NC(=O)CC3c1ccccc1Cl` (stereo not drawn), -174%; for `Cc1ccc(NS(=O)(=O)c2ccc(N/N=C/c3ccccc3OCC(=O)O)c([N+](=O)[O-])c2)c(C)c1`, 49.7% (active).
The value for `CCN(CC)c1ccc(S(=O)(=O)N2CCCCC2)cc1NC(=O)C1=COCCO1` was 5.2%; that for `CC(C)CN1CCC1(C)C(=O)Nc1ccc(OC(F)F)cc1` (stereo not drawn) was 5.2%.
For `Cc1ccc(NC(=S)N(CCCN2CCCC2)Cc2cccn2Cc2ccc(Cl)cc2)cc1`, the inhibition is 14.9%.
For `CC(=O)Nc1ccc(OCCC[n+]2cccc(C(=O)[O-])c2)cc1` the value was 7.7%.
The value for `Clc1ccc(C2[C@H]3CN(CC4CCCCC4)[C@H](c4ccccc4)C34CC2(c2cccnc2)C4)cn1` (stereo partly drawn) was 7.6%; that for `COc1ccc(CCNC(=O)COC(=O)C2CC2C)cc1` (stereo not drawn) was 9.7%; that for `CCCCNC(=O)C[C@@H]1C[C@@]2(C(=O)OC)CC(C)(C)CC=C2N(Cc2ccco2)C1=O` was 6%.
The value for `O=C(NC1=CC(=O)c2ccccc2C1=O)c1ccccc1` was 44.7% (active).
Regarding `CCOc1ccc(NC(=O)CCNC(=O)c2ccc(Br)cc2)cc1`, the inhibition is 0.3%.
Turning to `CCCNC(=O)CCn1cc(-c2ccc(OC)cc2)nc1CCN`, the inhibition is -0.4%.
For `O=C(NCc1ccco1)/C(=C\c1cccc([N+](=O)[O-])c1)NC(=O)c1ccco1`, the inhibition is 9.4%.
In the case of `O=C(CN(C(=O)c1csnn1)c1cccc(F)c1)NCc1ccc(F)cc1`, the inhibition is 8.3%.
For `Cc1c(NS(=O)(=O)c2cccc(C(=O)Nc3ccc(SC(F)F)cc3)c2)c(=O)n(-c2ccccc2)n1C` the value was -1.9%; for `Cn1c2ccc(F)cc2c2nnc(NN)nc21`, 49.2% (active); for `COC(=O)CCCC1=CC2=CC(=O)C(C)(OC(=O)c3cccs3)C(=O)C2=CN1CC(C)C` (stereo not drawn), 40.8% (active).
With `O=C(c1c(F)cccc1Cl)N1CCN(S(=O)(=O)c2ccc3c(c2)OCCCO3)CC1`, the inhibition is 5.8%.
For `O=C(O)CC1S/C(=N\N=C/c2ccccc2O)N(c2ccc(O)cc2)C1=O` (stereo not drawn) the value was -14.4%; for `c1ccc(-c2c[nH]c(-c3ccccc3)c2)cc1`, -22%; for `CC1(C)C2CCC1(C)C(OC(=O)c1ccc(O)cc1)C2` (stereo not drawn), 40.5% (active).
For `Oc1ccc(N=Cc2sc3ccccc3c2Cl)cc1` the value was 87.5% (active).
For `N#Cc1ccc(C(C(=O)NCc2ccccc2)n2c(=O)c(-c3ccco3)nc3ccccc32)cc1` (stereo not drawn), the inhibition was -432%.
For `CCN(CC)CCN(C)C(c1ccnc2ccccc12)c1nnnn1-c1ccc2c(c1)OCCO2` (stereo not drawn) the value was 7.5%; for `CCOC(=O)c1c(C)[nH]c2c1-c1ccccc1C(=O)C2=O`, 121% (active); for `CC(C)[C@H](NC(=O)N1c2ccccc2NC(=O)[C@@H]1C(C)C)C(=O)N[C@H](C(=O)O)c1ccccc1`, 37%.
The value for `Cc1ccc(S(=O)(=O)NC(C)C(=O)Nc2ccccc2C(=O)N2CCCC2)cc1` (stereo not drawn) was 20.9%.
For `COc1cc(C(C(=O)NC2CCCC2)N(C(=O)c2ccco2)c2ccccc2C(C)=O)cc(OC)c1OC` (stereo not drawn) the value was 10.1%.
With `COC(=O)c1ccccc1NC(=O)C1CCN(C(=O)N2CCOc3ccccc32)CC1`, the inhibition was -37.2%.
For `O=[N+]([O-])c1ccc(N2CCSCC2)cc1O` the value was 57% (active).
For `COC(=O)C1=C(C)N(C)C(=S)NC1c1cc(OC)ccc1OC` (stereo not drawn) the value was 10%; for `CCOC(=O)C1CCCN(C(=O)c2ccc(C)c(S(=O)(=O)N3CCCCC3)c2)C1` (stereo not drawn), 4.6%; for `CCOC(=O)C(=O)Nc1nc(-c2ccccc2)c(CC)s1`, 16.8%.
The value for `CCn1c(O)c(N=NC(=O)c2cccc(S(=O)(=O)N3CCCCC3)c2)c2ccccc21` was 28%; that for `COc1ccc(N2CCC(CNC(=S)Nc3c(C)cccc3C)C2)cc1` (stereo not drawn) was 9.9%; that for `CCN(CC)C(=O)CSc1nc2ccccc2n1CC(=O)N1CCN(c2ccccc2OC)CC1` was 33.5%.
Turning to `Cc1cc(N2C(=O)C(=O)/C(=C(/O)c3ccc(Cl)cc3)C2c2cccc(Br)c2)no1` (stereo not drawn), the inhibition was -138%.
`CCOc1ccc(C(CC(=O)O)NC(=O)C23CC4CC(CC(C4)C2)C3)cc1OC` (stereo not drawn): the inhibition was 9%.
For `Cc1cc(C)n2nc(C(=O)OCC(=O)N(C)CC(=O)Nc3ccc(F)cc3)nc2n1` the value was 3.2%; for `Cc1cccc(C)c1NC(=O)C(c1cccc2ccccc12)n1c(=O)c(-c2ccco2)nc2ccccc21` (stereo not drawn), -458%.
For the molecule `NC(=O)C1CC=CCC1C(=O)OCC(Cl)=C(Cl)Cl` (stereo not drawn), the inhibition was 1.1%.
Take `CC(=O)N/C(=C\c1ccc(F)cc1)C(=O)NC(Cc1ccccc1)C(=O)O` (stereo not drawn): the inhibition is 2.6%.
For `CN(C)C(=O)c1ccc(NC(=O)c2ccccc2-c2ccccc2)cc1` the value was 4.2%; for `Cc1ccc(N=Nc2c(C)[nH]n(-c3ccccc3)c2=O)cc1`, 35.1% (active); for `O=C(NCc1ccccc1)C(=O)NCC1OCCN1S(=O)(=O)c1ccc(Br)cc1` (stereo not drawn), 0.6%.
For `Cc1ccc(CNC(=O)C2(C(F)(F)F)C/C(=C\Cc3ccccc3)CCCO2)o1` (stereo not drawn) the value was 12.6%.
The value for `Cc1ccc(C(=O)N2CC(=O)Nc3ccc(F)cc3C2c2ccc(F)cc2)cc1` (stereo not drawn) was 4.1%.
On to `CC(C)Cc1nnc(NC(=O)CCc2ccccc2)s1`, for which the inhibition was 2.2%.
The value for `Cc1cccc(N2CCN(c3ccc(C(N)=O)cc3[N+](=O)[O-])CC2)c1C` was 15.7%; that for `Cn1c2c(c(=O)n(C)c1=O)C(c1cccc([N+](=O)[O-])c1)Nc1ccccc1O2` (stereo not drawn) was 22.9%.
Take `CN(CC(=O)Nc1ccc(F)cc1)C(=O)c1ccc(-c2ccc(Cl)cc2)o1`: the inhibition is -23.1%.
For `CC1(C)C2CCC1(C)C(OC(=O)CCn1ccnc1)C2` (stereo not drawn), the inhibition is 22.1%.
As to `CCOC(=O)N1CCC(Nc2c(NCCCN3CCN(CC)CC3)c(=O)c2=O)CC1`, the inhibition was 20.5%.
`O=S(=O)(c1ccc(-c2ccccc2)cc1)N1CCCC1`: the inhibition was 7.9%.
For `COc1ccc(-c2[nH][nH]c(=O)c2NC(=O)c2ccc([N+](=O)[O-])cc2)cc1` the value was 60.2% (active); for `COc1ccc(S(=O)(=O)/N=C2\C=C(NS(=O)(=O)c3ccccc3)C(=O)c3ccccc32)cc1`, 70% (active); for `CCn1c(=O)cc(SCC(=O)NCCC2=CCCCC2)c2ccccc21`, -40.2%.
For `COC(=O)CN1C(=O)C(C)(C)Oc2ccc(C(=O)Nc3cccc(OC)c3)cc21` the value was 1.3%; for `COc1cccc(NC(=O)CN(C)CC(=O)c2c(N)n(Cc3ccccc3)c(=O)n(C)c2=O)c1`, 0.5%.
With `O=C(CCNS(=O)(=O)c1ccccc1)NCCSc1ccc(Br)cc1`, the inhibition is 9%.
The value for `O=c1[nH]c2ccccc2s1` was 44.5% (active); that for `COc1ccc(-c2[nH]ncc2CN(C)Cc2cc(C)[nH]n2)c(F)c1` was 8.6%; that for `O=C(NCc1ccccc1Cl)NC(=O)c1csc([N+](=O)[O-])c1` was 6.1%.
Consider `CC(C)(C)NC(=O)NC(=O)COC(=O)C1(C)CC1(Cl)Cl` (stereo not drawn), for which the inhibition was 12.9%.
`Cn1c2c(c(=O)n(C)c1=O)C(c1ccc(O)cc1)Nc1ccccc1O2` (stereo not drawn): the inhibition is 23%.
The value for `O=C(OCC(=O)N1CCN(c2ccccc2)CC1)c1ccc([N+](=O)[O-])s1` was 42.9% (active); that for `O=C(CN(C(=O)c1nsc(Cl)c1Cl)c1cccc(F)c1)NC1CCCC1` was 4.4%; that for `COC(=O)c1ccc2c(=O)n(CCN3CCOCC3)c(SCC(=O)Nc3cccc(OC)c3)nc2c1` was 14.9%.
With `CCN(CC)S(=O)(=O)c1ccc2c3c(cccc13)C(=O)S2`, the inhibition is -49.2%.
For `CONC(=O)c1cc(OCC(F)(F)F)ccc1OCC(F)(F)F` the value was 21.1%.
Take `Cc1ccc(CN2CCCOCCS2(=O)=O)cc1`: the inhibition was 13.5%.
The value for `Cc1cc(C)nc(N2C(=O)CC(Cc3ccccc3)C2=O)n1` (stereo not drawn) was 2.8%.
For `Cc1cc(C)cc(N(CC(=O)NC2CCCC2)C(=O)CCC(=O)Nc2nccs2)c1`, the inhibition was 10.9%.
For `CNC(=O)COc1ccc(S(=O)(=O)Nc2ccccc2)cc1` the value was 3.4%; for `CN(C)c1ccc(/C=C2\NC(=S)N(Cc3ccccc3)C2=O)cc1`, 46.7% (active).
